We go through nine compounds from PubChem BioAssay.

Assay [1] is described as follows: optical density shifts of acrAB sulA E. coli – strain DRC41, OD650, 48 h, E. coli filamentation inducer project, primary screen (AID 1152).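 Further: E. coli MC1000 strain DRC41 lacking acrAB efflux pump and sulA.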 To be noted: higher = more signal, called active from +8 up or from −8 down.
A short description of assay [2]: probe aLefty1 binding on compound microarray – biochemical, small-molecule microarray, 635/667 nm fluorescence, primary screen (AID 1153).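 Further: score merges spot fluorescence with signal-to-noise ratio from the scanned slide images.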 To be noted: higher = more signal.
Assay [3] is described as follows: plasmodial surface anion channel blockers, osmotic lysis – cell-based, P. falciparum Indochina, OD700, 1 h, primary screen (AID 1154). To be noted: P. falciparum Indochina infected RBC osmotic lysis, higher = more signal, called active from +8 up or from −8 down.
Assay [4] can be described thus: plasmodial surface anion channel blockers, osmotic lysis – cell-based, P. falciparum Indochina, OD700, 2 h, primary screen (AID 1155).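 Further: lysis reports solute entry through the parasite surface anion channel PSAC.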 To be noted: P. falciparum Indochina infected erythrocytes, higher = more signal, called active from +8 up or from −8 down.
Assay [5] is described as follows: changes in parasitized red cell lysis, either direction – P. falciparum Indochina, OD700, 3 h, PSAC antagonist project, primary screen (AID 1156). To be noted: P. falciparum-infected erythrocytes, osmotic lysis, higher = more signal, called active from +8 up or from −8 down.
The nature of assay [6]: plasmodial surface anion channel blockers, osmotic lysis – cell-based, P. falciparum Indochina, OD700, 18 h, primary screen (AID 1157). The settings on record: P. falciparum Indochina infected erythrocytes, osmotic lysis OD700, 18 h; higher = more signal, called active from +8 up or from −8 down.
Assay [7] is described as follows: S6 kinase pathway phospho-S6 level changes – cell-based, A549, cytoblot, luminescence, serum-stimulated, primary screen (AID 1158).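 Further: serum-stimulated A549 lung adenocarcinoma cells; signal is phosphorylated S6 detected by cytoblot immunostaining with HRP secondary.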 To be noted: 5 h, higher = more signal.
Assay [8] has as its target NADPH oxidase 2 (Homo sapiens) (UniProt P04839). The assay can be described thus: compounds shifting NOX2 Amplex Red fluorescence – cell-based, HEK293-NOX2, PMA-stimulated, NOX inhibitor project, primary screen (AID 1159). Further: test concentration not given here. The settings on record: 45 min, higher = more signal, called active from +8 up or from −8 down.
Assay [9] deals with NADPH oxidase 4 (Homo sapiens) (UniProt Q9NPH5). The assay can be described thus: compounds shifting NOX4 Amplex Red fluorescence – cell-based, HEK293-NOX4, tetracycline-induced, NOX inhibitor project, primary screen (AID 1160). To be noted: HEK293-NOX4, Amplex Red H2O2 fluorescence, 45 min; higher = more signal, called active from +8 up or from −8 down.
The target of assay [10] is NADPH oxidase 5 (Homo sapiens) (UniProt Q96PH1). The assay can be described thus: compounds shifting NOX5 Amplex Red fluorescence – cell-based, HEK293-NOX5, NOX inhibitor project, primary screen (AID 1161). To be noted: HEK293-NOX5, ionomycin, 45 min, higher = more signal.
Assay [11] is described as follows: compound effects on lung adenocarcinoma cell viability – A549, calcein-AM fluorescence, 48 h, basal, profiling panel (AID 1162). Further: test concentration not given here. To be noted: higher = more signal.
Assay [12] is described as follows: compound effects on differentiated 3T3-L1 adipocyte viability – cell-based, 3T3-L1 adipocytes, calcein-AM fluorescence, 48 h, basal, profiling panel (AID 1163). Further: test concentration not given here. The settings on record: 3T3-L1 adipocytes viability, higher = more signal.
Assay [13] is described as follows: compound effects on hepatocellular carcinoma cell viability – HepG2, calcein-AM fluorescence, 48 h, basal, profiling panel (AID 1164). Further: test concentration not given here. To be noted: higher = more signal.
The nature of assay [14]: compound effects on multiple myeloma cell viability – MM1S, calcein-AM fluorescence, 48 h, basal, profiling panel (AID 1165).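 Further: viability of MM1S multiple myeloma cells under basal unstimulated conditions; test concentration not given here.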 To be noted: higher = more signal.
The nature of assay [15]: calcein-AM signal in unstimulated myeloma cells – cell-based, calcein-AM fluorescence, 48 h, PK04 Diversity Set, profiling panel (AID 1166).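 Further: cells grown under basal conditions without added stimulus; test concentration not given here.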 The settings on record: RPMI8226 myeloma viability, higher = more signal.
Assay [16] is described as follows: JC-1 mitochondrial signal, unstimulated HepG2 cells – cell-based, JC-1 fluorescence, 24 h, 100 nL compound, profiling panel (AID 1167). Further: test concentration not given here. The settings on record: HepG2 mitochondrial potential, higher = more signal.
A short description of assay [17]: JC-1 mitochondrial signal, unstimulated adipocytes – cell-based, JC-1 fluorescence, 3T3-L1 adipocytes, 24 h, 100 nL compound, profiling panel (AID 1168). Further: test concentration not given here. The settings on record: JC-1 mitochondrial fluorescence, higher = more signal, called active from +8 up or from −8 down.
The nature of assay [18]: JC-1 mitochondrial signal, unstimulated myeloma cells – cell-based, JC-1 fluorescence, RPMI8226, 24 h, 100 nL compound, profiling panel (AID 1169). Further: test concentration not given here. The settings on record: JC-1 mitochondrial potential fluorescence, higher = more signal.
Assay [19] in a line: JC-1 mitochondrial signal, unstimulated MM1S myeloma – cell-based, JC-1 fluorescence, 24 h, 100 nL compound, profiling panel (AID 1170). Further: test concentration not given here. To be noted: MM1S mitochondrial potential, higher = more signal.
Assay [20] can be described thus: resazurin metabolic signal in A549 cells – cell-based, resazurin fluorescence, 24 h, PK04 Diversity Set, profiling panel (AID 1171). Further: test concentration not given here. To be noted: A549 viability, higher = more signal, called active from +8 up or from −8 down.

The source made the active and inactive calls.

NADPH oxidase 2 (Homo sapiens), sequence (P04839 whole entry, looked up): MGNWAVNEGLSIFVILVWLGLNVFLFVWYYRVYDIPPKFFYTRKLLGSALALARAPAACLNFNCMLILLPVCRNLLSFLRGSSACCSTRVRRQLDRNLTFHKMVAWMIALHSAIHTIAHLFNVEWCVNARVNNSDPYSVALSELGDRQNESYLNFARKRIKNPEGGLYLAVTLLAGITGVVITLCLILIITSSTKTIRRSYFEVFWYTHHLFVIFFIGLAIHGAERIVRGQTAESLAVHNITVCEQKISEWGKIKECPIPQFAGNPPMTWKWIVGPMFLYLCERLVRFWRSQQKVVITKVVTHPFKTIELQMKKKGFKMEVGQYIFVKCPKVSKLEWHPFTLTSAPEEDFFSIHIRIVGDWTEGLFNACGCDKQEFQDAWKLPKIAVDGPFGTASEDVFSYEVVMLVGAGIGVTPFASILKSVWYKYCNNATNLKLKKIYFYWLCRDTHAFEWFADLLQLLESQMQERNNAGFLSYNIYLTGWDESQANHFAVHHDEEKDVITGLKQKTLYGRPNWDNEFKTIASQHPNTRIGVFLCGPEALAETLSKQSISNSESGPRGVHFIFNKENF
NADPH oxidase 4 (Homo sapiens), sequence (Q9NPH5 whole entry, looked up): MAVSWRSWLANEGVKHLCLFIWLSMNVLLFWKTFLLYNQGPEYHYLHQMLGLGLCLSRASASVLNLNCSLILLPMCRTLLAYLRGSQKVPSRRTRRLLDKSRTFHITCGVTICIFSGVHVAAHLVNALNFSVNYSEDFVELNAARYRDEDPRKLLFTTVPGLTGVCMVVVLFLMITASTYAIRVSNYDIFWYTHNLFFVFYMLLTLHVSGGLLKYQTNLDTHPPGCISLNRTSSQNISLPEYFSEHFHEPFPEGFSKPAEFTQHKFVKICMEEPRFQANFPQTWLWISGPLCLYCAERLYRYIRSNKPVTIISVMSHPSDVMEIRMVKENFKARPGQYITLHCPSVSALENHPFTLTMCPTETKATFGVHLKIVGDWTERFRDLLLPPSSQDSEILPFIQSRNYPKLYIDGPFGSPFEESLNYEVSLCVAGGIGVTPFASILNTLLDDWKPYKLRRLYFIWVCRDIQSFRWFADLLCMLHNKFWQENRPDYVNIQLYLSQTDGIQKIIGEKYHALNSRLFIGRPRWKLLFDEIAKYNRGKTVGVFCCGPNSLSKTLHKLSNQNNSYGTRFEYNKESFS
NADPH oxidase 5 (Homo sapiens), sequence (Q96PH1 whole entry, looked up): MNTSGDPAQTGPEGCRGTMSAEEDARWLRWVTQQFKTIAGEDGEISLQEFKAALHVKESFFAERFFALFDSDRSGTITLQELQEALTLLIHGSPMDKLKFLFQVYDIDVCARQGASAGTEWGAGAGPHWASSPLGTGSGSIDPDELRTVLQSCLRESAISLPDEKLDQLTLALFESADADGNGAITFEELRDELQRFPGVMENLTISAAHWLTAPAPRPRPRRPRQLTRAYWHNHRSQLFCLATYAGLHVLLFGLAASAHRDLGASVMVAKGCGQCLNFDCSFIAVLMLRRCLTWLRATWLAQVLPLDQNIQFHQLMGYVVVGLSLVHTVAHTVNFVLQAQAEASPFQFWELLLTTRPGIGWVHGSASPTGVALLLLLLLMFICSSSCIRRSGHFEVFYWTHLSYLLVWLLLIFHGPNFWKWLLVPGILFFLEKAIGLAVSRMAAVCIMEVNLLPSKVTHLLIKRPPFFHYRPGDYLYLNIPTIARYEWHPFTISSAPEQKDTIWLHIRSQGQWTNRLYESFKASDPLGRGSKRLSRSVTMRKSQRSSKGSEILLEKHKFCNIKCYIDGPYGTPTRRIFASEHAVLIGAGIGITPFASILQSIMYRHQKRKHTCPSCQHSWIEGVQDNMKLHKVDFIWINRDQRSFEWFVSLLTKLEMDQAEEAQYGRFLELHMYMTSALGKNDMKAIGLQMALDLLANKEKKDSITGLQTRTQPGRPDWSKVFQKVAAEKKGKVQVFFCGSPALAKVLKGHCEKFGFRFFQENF

On to `C[C@H]1COC(=O)[C@@H]2CCCN2C(=O)[C@@H](C)COC(=O)[C@H](Cc2ccccc2)NC1=O`, for which the z-score in [1] was -0.0891 (inactive); in assay [3], 0.115 (inactive); in assay [4], -0.29 (inactive); in [5], 0.968 (inactive); in [6], 0.22 (inactive); in [7] it was 0.413. Moreover, the z-score in [8] was -0.45 (inactive); in assay [9], -0.114 (inactive); in assay [10], -0.272; in assay [11], -0.398; in assay [12], -0.501; in assay [13], -0.501. In addition, the z-score in assay [14] is 0.119; in assay [15], -0.364; in [16] it was 0.278; in [17] it was -0.906 (inactive); in assay [18] it was -0.287; in assay [19] it was -0.825. Besides, the z-score in [20] was 0.264 (inactive). Moreover, the composite z-score in [2] was -0.394.
With `CCOC(=O)C1=NO[C@]2(C=C(Br)C3(OCCCO3)[C@H]3O[C@H]32)C1`, the z-score was 0.209 (inactive) in assay [1]; -0.228 (inactive) in assay [3]; 0.142 (inactive) in assay [4]; -0.348 (inactive) in [5]; 0.0748 (inactive) in assay [6]; -0.428 in [7]. The z-score in assay [8] was 1.18 (inactive); in [9], 0.492 (inactive); in [10], 0.12; in assay [11], -0.718; in assay [12], -0.188; in [13], -0.186. Also, the z-score was -0.986 in assay [14]; -0.172 in [15]; -1.04 in assay [16]; -0.207 (inactive) in assay [17]; 0.157 in [18]; 0.199 in assay [19]. Moreover, the z-score in assay [20] is 0.0721 (inactive). Also, in [2], the composite z-score is -0.0075.
On to `CCc1cc2c(nc1CC)CCN(CCC(C)=NO[C@H](C)c1cn([C@H](CO)Cc3ccccc3)nn1)C2`, for which the z-score in assay [1] was -0.266 (inactive); in assay [3], 4.7 (inactive); in [4] it was 1.3 (inactive); in assay [5] it was 1.84 (inactive); in assay [6], 0.514 (inactive); in assay [7], 0.917. For the same compound, the z-score in assay [8] is -0.221 (inactive); in [9] it was -0.461 (inactive); in assay [10], 2.32; in assay [11], 0.449; in assay [12], 1.22; in assay [13] it was 0.405. In addition, the z-score is 0.341 in [14]; -0.905 in assay [15]; 0.551 in assay [16]; -1.37 (inactive) in assay [17]; -0.664 in assay [18]; 0.105 in assay [19]. For the same compound, in assay [20], the z-score was -0.285 (inactive). The same compound registered a composite z-score in assay [2] of 0.832.
`COc1ccc(O[C@H]2C=C[C@@H](c3ccccc3)O[C@@H]2CON=C(C)CCC(=O)OC[C@H]2O[C@H](c3ccccc3)C=C[C@@H]2Oc2ccc(OC)cc2)cc1`: the z-score is 0.274 (inactive) in [1]; 0.99 (inactive) in assay [3]; 0.328 (inactive) in assay [4]; 0.104 (inactive) in assay [5]; 0.464 (inactive) in assay [6]; -0.661 in [7]. Also, the z-score in [8] was -0.2 (inactive); in [9], 0.988 (inactive); in [10], -0.925; in assay [11], -0.094; in assay [12], -0.603; in assay [13] it was -0.144. In addition, the z-score in assay [14] is -1.44; in assay [15], -0.31; in assay [16] it was 1.08; in [17] it was 0.244 (inactive); in [18], 0.534; in assay [19], -0.492. Further, the z-score in assay [20] is 0.305 (inactive). In assay [2], this compound yielded a composite z-score of 0.64.
`CCN1C(=O)[C@H]2[C@H]3[C@H](O)[C@H](O)CC(=O)[C@@H]3CC[C@H]2C1=O`: the z-score in assay [1] is 0.0972 (inactive); in [3], -0.0937 (inactive); in assay [4] it was -0.0275 (inactive); in assay [5] it was -0.403 (inactive); in assay [6], -0.138 (inactive); in [7], -0.108. The z-score is -1.19 (inactive) in assay [8]; 0.1 (inactive) in [9]; 0.0328 in [10]; 0.111 in [11]; 0.0891 in assay [12]; 0.0082 in assay [13]. Besides, the z-score in assay [14] is -0.681; in [15] it was 0.177; in assay [16], 0.231; in assay [17], 0.55 (inactive); in assay [18], -0.0467; in [19], -0.22. For the same compound, the z-score in assay [20] was -0.561 (inactive). For the same compound, the composite z-score in assay [2] was -0.149.
As for `COC(=O)[C@@H]1CC[C@H](C)[C@@H](c2ccc(C)cc2)N1C(=O)c1ccc(C=NOCC[C@@H]2C=C[C@H](OC(C)=O)[C@@H](COC(C)=O)O2)cc1`, the z-score in assay [1] is 0.118 (inactive); in assay [3], 3.09 (inactive); in assay [4], 0.897 (inactive); in assay [5], 0.533 (inactive); in [6], 0.858 (inactive); in [7], -0.994. Also, the z-score in assay [8] is -1.19 (inactive); in [9], 0.605 (inactive); in [10], -0.134; in assay [11], -0.521; in assay [12] it was 0.556; in [13], -1.13. The z-score in assay [14] is -0.958; in [15], -1.32; in assay [16], -0.674; in assay [17] it was -1.67 (inactive); in assay [18], 0.682; in assay [19] it was -0.136. Moreover, the z-score in assay [20] is 0.154 (inactive). Moreover, the composite z-score in assay [2] was -0.111.
As to `CCN1C(=O)[C@H]2[C@H]3[C@H](O)[C@H](O)CC(=NOC[C@H]4O[C@H](c5ccccc5)C=C[C@@H]4Oc4ccc(OC)cc4)[C@@H]3CC[C@H]2C1=O`, the z-score is 0.575 (inactive) in assay [1]; 10.7 (active) in assay [3]; 1.65 (inactive) in [4]; 0.622 (inactive) in assay [5]; 0.809 (inactive) in [6]; -0.763 in assay [7]. The z-score in [8] is 0.863 (inactive); in [9], 0.91 (inactive); in [10] it was 0.456; in assay [11], 0.964; in assay [12], -0.471; in [13] it was 0.644. Besides, the z-score was -1.98 in assay [14]; -2.23 in [15]; -0.627 in [16]; 0.0264 (inactive) in assay [17]; -1.24 in [18]; -0.409 in [19]. Moreover, in [20], the z-score was -0.531 (inactive). Also, in assay [2], the composite z-score turned out to be 0.171.
For `CCOC(=O)CCN1C(=O)[C@H]2[C@H]3[C@H](O)[C@H](O)CC(=NNC(=O)OCc4ccccc4)[C@@H]3CC[C@H]2C1=O`, the z-score was 0.809 (inactive) in assay [1]; 0.0026 (inactive) in assay [3]; -0.37 (inactive) in assay [4]; -0.371 (inactive) in assay [5]; -0.0393 (inactive) in assay [6]; 0.33 in assay [7]. In addition, the z-score was -4.57 (inactive) in assay [8]; 0.0939 (inactive) in assay [9]; 0.181 in [10]; -0.0996 in assay [11]; 0.902 in assay [12]; 0.554 in assay [13]. Also, the z-score is 0.457 in assay [14]; -0.359 in [15]; -0.398 in assay [16]; -0.773 (inactive) in assay [17]; 0.279 in assay [18]; -0.614 in assay [19]. For the same compound, the z-score in [20] is -0.744 (inactive). The composite z-score in assay [2] was -0.147.
On to `COC(=O)C=CCCc1coc(C=CCNC(=O)OC)n1`, for which the z-score in assay [1] was -0.747 (inactive); in assay [3], 1.78 (inactive); in [4] it was 0.713 (inactive); in assay [5] it was 1.13 (inactive); in assay [6], 0.247 (inactive); in [7] it was 0.41. The z-score in [8] was 0.575 (inactive); in [9], 0.532 (inactive); in [10], 0.21; in assay [11], -0.538; in assay [12], 0.868; in assay [13], -0.586. Besides, the z-score in assay [14] is 0.585; in assay [15], -2.19; in [16] it was 0.0672; in assay [17], -0.944 (inactive); in assay [18] it was 0.073; in [19], 0.681. The z-score in assay [20] was -1.18 (inactive). In assay [2], this compound returned a composite z-score of 0.632.
